Screening results: PubChem, Center for Chemical Genomics, University of Michigan
The sample as a whole holds a higher share of hits than the screen did.
Dicer inh: inhibitors of Dicer pre-microRNA processing, primary screen, biochemical, cat-ELCCA, chemiluminescence | Endoribonuclease Dicer (Homo sapiens), Q9UPY3 | AID 1347074, 2019 | 6% of 47,000 active | cat-ELCCA pre-miR-21 Dicer processing; hits give high values | z-score at 25 µM; in the data active = z-score above about 3, passing the limit was not always enough;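 also: higher signal means more uncleaved substrate so more Dicer inhibition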
Target sequence (Q9UPY3 whole entry, looked up): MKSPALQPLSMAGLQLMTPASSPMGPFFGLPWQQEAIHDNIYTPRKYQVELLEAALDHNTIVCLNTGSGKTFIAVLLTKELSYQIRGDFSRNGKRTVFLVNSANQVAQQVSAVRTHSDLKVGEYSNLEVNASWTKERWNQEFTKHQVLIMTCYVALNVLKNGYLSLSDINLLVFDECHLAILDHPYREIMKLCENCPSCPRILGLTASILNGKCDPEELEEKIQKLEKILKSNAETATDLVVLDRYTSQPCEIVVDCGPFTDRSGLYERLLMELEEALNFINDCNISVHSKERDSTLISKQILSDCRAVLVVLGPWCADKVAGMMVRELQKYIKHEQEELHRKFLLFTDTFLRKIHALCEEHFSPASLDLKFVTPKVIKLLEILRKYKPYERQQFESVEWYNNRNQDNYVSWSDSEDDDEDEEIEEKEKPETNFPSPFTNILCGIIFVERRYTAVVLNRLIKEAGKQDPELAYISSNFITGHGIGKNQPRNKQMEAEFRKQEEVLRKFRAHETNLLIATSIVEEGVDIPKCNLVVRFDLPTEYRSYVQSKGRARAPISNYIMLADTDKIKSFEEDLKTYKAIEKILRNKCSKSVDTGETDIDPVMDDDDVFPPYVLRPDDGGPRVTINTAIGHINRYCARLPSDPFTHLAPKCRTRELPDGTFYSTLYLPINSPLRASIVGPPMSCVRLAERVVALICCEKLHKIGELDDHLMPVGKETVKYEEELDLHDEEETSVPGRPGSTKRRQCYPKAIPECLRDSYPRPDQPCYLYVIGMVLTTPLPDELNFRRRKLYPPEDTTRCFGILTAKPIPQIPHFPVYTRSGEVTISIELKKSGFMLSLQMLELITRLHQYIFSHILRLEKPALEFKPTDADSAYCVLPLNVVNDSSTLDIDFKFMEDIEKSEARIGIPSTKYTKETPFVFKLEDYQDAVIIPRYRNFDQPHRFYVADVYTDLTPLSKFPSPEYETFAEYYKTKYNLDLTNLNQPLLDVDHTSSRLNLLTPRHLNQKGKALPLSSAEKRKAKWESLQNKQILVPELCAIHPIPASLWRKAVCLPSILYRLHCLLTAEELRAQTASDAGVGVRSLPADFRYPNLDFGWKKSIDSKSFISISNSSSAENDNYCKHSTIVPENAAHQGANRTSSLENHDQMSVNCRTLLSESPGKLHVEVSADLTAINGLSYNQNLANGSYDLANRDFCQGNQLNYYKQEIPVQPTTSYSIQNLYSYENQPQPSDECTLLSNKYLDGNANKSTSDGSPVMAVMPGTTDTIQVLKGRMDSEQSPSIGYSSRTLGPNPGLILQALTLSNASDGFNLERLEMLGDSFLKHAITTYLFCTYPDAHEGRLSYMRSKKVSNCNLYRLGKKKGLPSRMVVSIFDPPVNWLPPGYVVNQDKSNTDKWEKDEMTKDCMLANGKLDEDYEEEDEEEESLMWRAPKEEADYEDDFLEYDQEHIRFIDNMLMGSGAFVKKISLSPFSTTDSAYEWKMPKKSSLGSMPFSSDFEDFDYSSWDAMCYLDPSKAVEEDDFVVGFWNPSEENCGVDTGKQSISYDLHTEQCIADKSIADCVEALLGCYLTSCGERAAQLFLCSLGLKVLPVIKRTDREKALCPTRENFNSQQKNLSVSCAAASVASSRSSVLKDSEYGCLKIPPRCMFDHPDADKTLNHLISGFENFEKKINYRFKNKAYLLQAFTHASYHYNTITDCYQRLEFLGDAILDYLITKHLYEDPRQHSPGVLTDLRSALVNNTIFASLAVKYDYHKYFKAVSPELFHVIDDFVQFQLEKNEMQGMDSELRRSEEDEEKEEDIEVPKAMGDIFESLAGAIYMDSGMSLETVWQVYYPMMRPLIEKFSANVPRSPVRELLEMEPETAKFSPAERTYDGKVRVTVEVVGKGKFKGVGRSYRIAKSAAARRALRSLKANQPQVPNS
A number is an active result.

What do the screens show for `Oc1ccccc1C=Nc1n[nH]c2ccccc12`?
Dicer inh: 3.5

How did Cc1cc(C)n(-c2ncnc(Cl)c2N)n1 do in these assays?
Dicer inh: inactive

Results for COc1nc(-c2ccccc2)ccc1-c1noc(-c2ccncc2)n1 ?
Dicer inh: inactive

What do the screens show for `CC(C)(C)c1cc(C(=O)Nc2cccc(C(F)(F)F)c2)n(Cc2ccc(F)cc2)n1`?
Dicer inh: inactive

Results for O=C1CC(c2cccc(Cl)c2)Cc2nc3nc(C(F)(F)F)nn3cc21 (stereo not given) ?
Dicer inh: 3.8

Results for O=C(CSC1CN(C(c2ccccc2)c2ccccc2)C1)NNC(=O)c1cccs1 ?
Dicer inh: inactive

How did COc1ccc(S(=O)(=O)N(C(=O)c2ccncc2)c2cc3sc(=O)oc3c3ccccc23)cc1 do in these assays?
Dicer inh: inactive

What do the screens show for `O=C(Cn1nnc(N2CCOCC2)n1)NNC(=S)Nc1ccc(F)cc1F`?
Dicer inh: inactive

How did Cn1c(-c2ccc3nc(-c4ccc(N)cc4)[nH]c3c2)nc2cc(N)ccc21 do in these assays?
Dicer inh: 5.74

Results for Nc1ccc(Cl)c(-c2nc3cc(Cl)ccc3o2)c1 ?
Dicer inh: inactive

How did CCOC(=O)CN1C(=O)C(O)(CC(=O)c2c(C)cc(C)cc2C)c2ccccc21 (stereo not given) do in these assays?
Dicer inh: inactive

How did Cc1ccc(C2CC(=O)CC(=O)C2)cc1 do in these assays?
Dicer inh: inactive

Results for O=C(c1ccncc1)N1CCN(C(=O)c2cccs2)CC1 ?
Dicer inh: inactive

Results for Cc1ccc2nc(SCc3nc(-c4cccs4)no3)[nH]c2c1 ?
Dicer inh: inactive

How did Cn1c(=O)n(C)c2cc(S(=O)(=O)NCCCC(=O)O)ccc21 do in these assays?
Dicer inh: inactive

What do the screens show for `CC(C)=NOC(=O)c1scc(S(C)(=O)=O)c1Cl`?
Dicer inh: inactive

What do the screens show for `CCOC(=O)C1=C(Nc2ccc(OC(=O)Nc3ccccc3)cc2)C(=O)N(C(C)(C)C)C1`?
Dicer inh: inactive

What do the screens show for `O=C(O)c1ccc(S(=O)(=O)Nc2ccc3oc4c(c3c2)C(=O)CCC4)cc1`?
Dicer inh: inactive

How did Cc1cc(NC(=O)NN2CCOCC2)no1 do in these assays?
Dicer inh: inactive

How did O=S(=O)(c1ccccc1)n1cccc1 do in these assays?
Dicer inh: inactive

How did O=C(CSCC(=O)c1ccc(Br)cc1)c1ccc(Br)cc1 do in these assays?
Dicer inh: inactive

How did COC(=O)c1ccc(Oc2ccc(C3SCCS3)cc2)o1 do in these assays?
Dicer inh: inactive

What do the screens show for `COC(=O)C1CCN(C(=O)Cn2cnc3c2c(=O)n(C)c(=O)n3C)CC1`?
Dicer inh: 4.6

How did O=C1c2oc3ccccc3c(=O)c2C(c2cccc(Br)c2)N1c1ccccn1 (stereo not given) do in these assays?
Dicer inh: inactive

Results for C=CC(=O)NC(=S)Nc1ccc(S(=O)(=O)Nc2cc(C)on2)cc1 ?
Dicer inh: inactive

Results for COC(=S)NC(=O)/C=C/c1ccccc1 ?
Dicer inh: 3.45

How did C(=N\Nc1ncnc2sc(-c3ccccc3)cc12)/c1cccs1 do in these assays?
Dicer inh: inactive

How did Nc1cc(-c2ccccc2)nn1-c1ccc(C(=O)O)cc1 do in these assays?
Dicer inh: inactive

How did O=C1c2cccc3c(N4CCOCC4)ccc(c23)C(=O)N1c1cccc(O)c1 do in these assays?
Dicer inh: inactive

How did Cc1ccccc1N1CC(O)=C(c2nc3ccccc3s2)C1=N do in these assays?
Dicer inh: inactive

How did Cc1cc(F)ccc1S(=O)(=O)N(C(=O)C(C)C)c1ccc2oc(=O)sc2c1 do in these assays?
Dicer inh: 5.02

What do the screens show for `Cc1ccc(/C(O)=C2\C(=O)C(=O)N(CCN3CCOCC3)C2c2cccnc2)cc1` (stereo not given)?
Dicer inh: inactive

Results for Cc1cccc(Cl)c1NC(=S)NN ?
Dicer inh: inactive

How did O=C(O)CSc1nnc(-c2cccc(F)c2)o1 do in these assays?
Dicer inh: inactive

How did O=c1c2ccccc2cnn1CCc1ccccc1 do in these assays?
Dicer inh: inactive

Results for CC(C)C12CN3CC(C(C)C)(CN(C1)C3c1ccc(O)cc1O)C2=O (stereo not given) ?
Dicer inh: 5.67

What do the screens show for `CCOC(=O)c1ncn2c(=O)c3c(C(=O)OCC)ncn3c(=O)c12`?
Dicer inh: inactive

How did O=C(O)C1C2CC=CC2c2c3c(cc4ccccc24)C2C=CCC2CN31 (stereo not given) do in these assays?
Dicer inh: inactive

How did O=S(=O)(Nc1ccc(O)c(-c2c(O)ccc3ccccc23)c1)c1ccc(Cl)cc1 do in these assays?
Dicer inh: 8.5

Results for Cc1nn2c(C(F)(F)F)cc(-c3cccnc3)nc2c1-c1ccc(Cl)cc1 ?
Dicer inh: inactive

Results for Cc1cccc(C)c1OCC(O)Cn1c(C)[n+](C)c2ccccc21 (stereo not given) ?
Dicer inh: inactive

How did COc1ccc(Br)cc1/C=N/N=C/c1cc(Br)ccc1OC do in these assays?
Dicer inh: inactive

How did N#Cc1c(NC(=O)c2ccco2)sc2c1CCCCC2 do in these assays?
Dicer inh: inactive

Results for O=C(Nc1ccc(S(=O)(=O)Nc2nccs2)cc1)c1cncc(Br)c1 ?
Dicer inh: inactive

How did CCCCOC(=O)C1=C(C)NC2=C(C(=O)CC(C)(C)C2)C1c1ccc(C)cc1 (stereo not given) do in these assays?
Dicer inh: inactive

What do the screens show for `CCOC(=O)N1CCN(CC(O)COc2cc(C)ccc2C(C)C)CC1` (stereo not given)?
Dicer inh: 3.5

How did O=c1oc(-c2ccc(-c3ccccc3)cc2)nc2ccccc12 do in these assays?
Dicer inh: inactive

What do the screens show for `COc1cc(CN2CCN(Cc3ccc4c(c3)OCO4)CC2)cc(OC)c1`?
Dicer inh: inactive

Results for COc1ccc(CN2CCN(Cc3ccc4c(c3)OCO4)CC2)c(OC)c1 ?
Dicer inh: inactive

How did O=C(Nc1nnc(C2CC2)s1)c1cc(-c2ccc(Cl)cc2)oc1C(F)(F)F do in these assays?
Dicer inh: inactive

What do the screens show for `CCn1cc(C(=O)O)c(=O)c2cc(F)c(N3CCNCC3)cc21`?
Dicer inh: inactive

Results for CN(C)Cc1c(O)ccc2c(=O)c(-c3cccc(Cl)c3)c(C(F)(F)F)oc12 ?
Dicer inh: inactive

What do the screens show for `CCOc1ccc(-c2c(C)sc3ncn(C(C)C(=O)O)c(=O)c23)cc1` (stereo not given)?
Dicer inh: inactive

How did CC1(C)Cc2c(C#N)c(SCCOc3ccccc3)nc(N3CCOCC3)c2CO1 do in these assays?
Dicer inh: inactive

How did Cc1ccc(S(=O)(=O)NNC(=S)Nc2c(Cl)cccc2Cl)cc1 do in these assays?
Dicer inh: inactive

How did O=C(c1ccccc1)c1nn(-c2ccccc2)c2nc(=O)c(Cc3ccc(Cl)cc3)nn12 do in these assays?
Dicer inh: inactive

How did COC(=O)Cn1cnc(=O)c(C#N)c1C do in these assays?
Dicer inh: 3.4

Results for COc1ccc(OC)c(CNc2ncc(-c3ccc(Cl)cc3)n2C)c1 ?
Dicer inh: inactive

Results for CS/C(=N\S(=O)(=O)c1ccccc1)N1CCCC1 ?
Dicer inh: inactive

How did COc1ccc(S(=O)(=O)NCCSc2nnnn2-c2ccccc2)cc1OC do in these assays?
Dicer inh: inactive

What do the screens show for `Cc1cccc(NC(=S)N2CCOC2c2ccsc2)c1` (stereo not given)?
Dicer inh: inactive

How did Clc1ccc(Sc2ncnc3ccsc23)cc1 do in these assays?
Dicer inh: inactive

Results for CCOC(=O)c1c(NC(=O)CCC(=O)O)sc2c1CCCCC2 ?
Dicer inh: inactive

What do the screens show for `COc1ccc(NS(=O)(=O)c2ccc(N)cc2)cc1`?
Dicer inh: inactive

Results for Nc1ccc(-c2nc3ccc(N)cc3s2)cc1 ?
Dicer inh: inactive

Results for Cc1ccc(S(=O)(=O)Nc2ccc(C)cc2NS(=O)(=O)c2ccc(F)cc2)cc1 ?
Dicer inh: 4.56

What do the screens show for `C(=N\Nc1ncnc2sc(-c3ccccc3)cc12)/c1ccncc1`?
Dicer inh: inactive

Results for CN(C(=O)c1cn(C)c(=O)cc1C(F)(F)F)c1ccc(Cl)c(Cl)c1 ?
Dicer inh: inactive
